According to PubChem BioAssay (NCI):
About 83,000 compounds went through this panel and 20% of them were active in at least one assay; those are over-represented in the sample as a whole.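 Note: values are percent growth. 100 is the growth of untreated cells, values between 100 and 0 indicate rising inhibition; between -100 and 0 indicates cell death.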 Unmarked numbers belong to inactive results. Active and inactive are the calls of the source. Rule for the calls: active = growth percent below 10; inactive = the rest.

Legend:
Assay in all cases: NCI-60 one-dose screen, 48 h (100 = growth as untreated, 0 = no growth, -100 = all killed)
[1] = test system: NCI-H23 lung; details: 10 µM unless noted
[2] = test system: NCI-H322M lung; details: 10 µM unless noted
[3] = test system: HOP-62 NSCLC; details: 10 µM unless noted
[4] = test system: NCI-H460 lung; details: 10 µM unless noted
[5] = test system: HOP-92 NSCLC; details: 10 µM
[6] = test system: NCI-H522 lung; details: 10 µM unless noted
[7] = test system: A549/ATCC NSCLC; details: 10 µM unless noted
[8] = test system: 786-0 renal; details: 10 µM unless noted
[9] = test system: COLO 205 colon; details: 10 µM unless noted
[10] = test system: DU-145 prostate; details: 10 µM unless noted
[11] = test system: K-562 leukemia; details: 10 µM unless noted
[12] = test system: MALME-3M melanoma; details: 10 µM unless noted
[13] = test system: MDA-MB-231 breast; details: 10 µM unless noted
[14] = test system: SF-268 CNS; details: 10 µM unless noted
[15] = test system: SF-295 CNS; details: 10 µM unless noted
[16] = test system: SF-539 CNS; details: 10 µM unless noted
[17] = test system: UACC-257 melanoma; details: 10 µM unless noted
[18] = test system: RXF 393 renal; details: 10 µM unless noted
[19] = test system: M14 melanoma; details: 10 µM unless noted
[20] = test system: NCI-H226 lung; details: 10 µM unless noted

Row | Structure (SMILES) | growth [1] | growth [2] | growth [3] | growth [4] | growth [5] | growth [6] | growth [7] | growth [8] | growth [9] | growth [10] | growth [11] | growth [12] | growth [13] | growth [14] | growth [15] | growth [16] | growth [17] | growth [18] | growth [19] | growth [20]
1 | N#Cc1cccc(NC(=O)c2cc(-c3ccc(F)cc3F)ccc2O)c1 | 2.72% (active) | 10.8% | 20.9% | 5.69% (active) | -24.7% (active) | 1.9% (active) | 11.3% | 13.2% | 95.2% | 20.9% | 11.8% | -9.34% (active) | 6.64% (active) | 18.7% | -16.9% (active) | 15.1% | -6.12% (active) |  |  | 
2 | COc1c(N2CC3CCCNC3C2)c(F)cc2c(=O)c(C(=O)N/N=C/c3ccc4c(c3)OCO4)cn(C3CC3)c12 (stereo not drawn) | 81.8% | 88.3% | 101% | 79.2% |  | 29.3% | 70.2% | 50.3% | 85.5% | 68.9% | 2.44% (active) | 90.3% | 41.3% | 79.4% | 44.2% | -60.4% (active) | 85.3% |  |  | 
3 | CC(=O)c1cc(C(=O)c2ccc(Br)cc2)n2cc(C)cc(C)c12 | 102% | 100% | 85.6% | 88.7% |  | 85.3% | 97.1% | 89.4% | 97.7% | 94.8% | 93.1% | 111% | 90% | 89.7% | 96% | 88.4% | 105% |  |  | 
4 | COc1cc(-c2nn(C(C)(C)C)cc2-c2ccnc(NCCCNS(=O)(=O)c3cccc(F)c3)n2)ccc1Cl | 77.7% | 85.3% | 65.4% | 77.2% | 54.9% |  | 50.7% | 69.7% | 91.5% | 69.3% | 33.4% | 88.4% | 61% | 56.7% | 83.7% | 88.4% | 97.4% | -0.456% (active) | 80% | 
5 | O=S(=O)(Oc1ccc(-c2nnc(Nc3ccccc3)s2)cc1)C(F)(F)C(F)(F)C(F)(F)C(F)(F)C(F)(F)C(F)(F)F | 100% | 113% | 103% | 103% | 101% | 95.9% | 101% | 108% | 104% | 107% | 94.4% | 108% | 86.9% | 100% | 105% | 97.7% | 96.8% | 102% |  | 
6 | O=C1CCCc2nc(Nc3ccc(S(=O)(=O)Nc4ccc([N+](=O)[O-])cc4)cc3)ncc21 | 102% | 106% | 111% |  | 121% | 87.7% | 104% | 99.9% | 121% | 105% | 92.2% | 107% | 99.6% | 96.2% | 101% | 92.8% | 102% | 103% |  | 
7 | CCOC(=O)c1c(NC(=O)c2ccccc2C(F)(F)F)sc2c1CCC(=O)C2 | 23.3% | 113% | 64.8% | 33.3% | 40.1% | 5.03% (active) | 97.5% | 104% | 56.7% | 95.3% | 12.8% | 73% | 15.2% | 22.9% | 41.6% | -6.66% (active) | 98.9% |  |  | 
8 | CC(C)(C)n1nnnc1C(Nc1cccc2c1OCO2)c1cc2cccc3ccc4cccc1c4c32 (stereo not drawn) | 87.4% |  | 98.8% | 88.8% |  | 78.8% | 81.3% | 93.2% | 103% | 97.5% | 75% | 93.2% | 80.5% | 78.7% | 81.9% | 93% | 100% | 40.6% | 97.8% | 82.2%
9 | O=C(c1ccc(O)c(C(=O)N2Cc3ccc(OCCC[P+](c4ccccc4)(c4ccccc4)c4ccccc4)cc3C2)c1)N1Cc2cccc(F)c2C1 | 87.3% |  | 102% | 69.7% |  | 72.9% |  | 98.5% | 52.3% | 99% | 27.1% | 73.2% | 92.9% | 92.7% | 84.9% | 55.6% | 48.5% | 96.4% | 95.1% | 92.3%
10 | COc1cc(-c2nc(SCCC(C)C)nc(NNC(=O)c3ccncc3)c2C#N)cc(OC)c1OC | 91.2% |  | 63.9% | 105% |  | 27.9% |  | 32.3% | 65.9% | 79.1% | 74.6% | 105% | 27.9% | 56% | 65.7% | 71.6% | 94.2% | -16.7% (active) |  | 93%
11 | COc1ccc(/C=C/C(=O)c2cccc(NC(=O)CSc3nc4ccccc4c(=O)n3-c3ccccc3)c2)cc1OC | 106% | 105% | 111% | 100% |  | 96.9% | 91.5% | 103% | 123% | 105% | 89.9% | 107% | 97.3% | 94.6% | 103% | 101% | 110% | 97.7% | 102% | 
12 | C[C@@H]1C[C@H]2C(=O)O[C@@H](C)C(NC(=O)[C@H](Cc3cc(F)cc(F)c3)NC(=O)Nc3ccc(C4CC4)cc3F)C(=O)N3CCC[C@H]3C(=O)N3CCCC[C@H]3C(=O)N[C@@H](CO)C(=O)N2C1 (stereo partly drawn) | 34% |  | 33.3% | 14.4% |  | 13.2% | 25.7% | 40.4% | -38.3% (active) | 25.6% | 18.6% | 36.9% | 33.9% | 31.4% | 11.4% | 35.4% | 11.5% |  | 27.4% | -5.28% (active)
13 | O=C(NNc1nc2cc(F)ccc2n2c(CO)ccc12)c1cnccn1 |  | 22.7% | 5.67% (active) | 2.22% (active) | 11.9% | 2.58% (active) | 13.6% | 17.4% | 8.65% (active) | 22.7% | 8.85% (active) | 10.5% | 35.9% | 20.3% | 3.48% (active) | 3.67% (active) | -1.53% (active) |  |  | 16.3%
14 | C[C@H]1c2[nH]c3ccccc3c2C[C@H]2C(=O)N(CCCCCCC(=O)NO)CC(=O)N21 |  | 84.9% | 88.7% | 82.7% | 67.6% | 65.6% | 98% | 92% | 90.3% | 95.2% | 57.3% | 41.4% | 78.5% | 90.1% | 93.6% | 73.2% | 63% | 93% | 91.4% | 94.6%
15 | CCCCCCCn1cc2c(NCCc3ccccc3)ncnc2n1 |  | 102% | 94.1% | 100% | 94.2% | 95.3% | 98.2% | 99.5% | 129% | 102% | 88.6% | 94.4% | 94% | 99.3% | 90% | 95.9% | 102% | 104% | 100% | 103%
16 | COc1cc(-c2nn(C(C)(C)C)cc2-c2ccnc(NCCCNS(=O)(=O)c3ccc(C)cc3)n2)ccc1Cl |  | 86% | 70.8% | 86.7% | 70.2% |  | 59.7% | 83.2% | 107% | 74% | 57.7% | 94.4% | 58.4% | 63.9% | 88% | 91.3% | 94.6% | 4.95% (active) | 90.5% | 70.9%
17 | Cn1ccnc1C(=O)/C=C/c1ccc(CNC(=O)c2ccc(Cl)cc2)cc1 | -7.45% (active) | 6.29% (active) | 16.3% |  | 10.3% | 7.07% (active) | 8.09% (active) | 12.4% |  | 10.2% | 13.2% | 73.5% | 13.3% | 10.1% | 13.8% | -26.7% (active) | 67.9% |  |  | 
